Records with an inconclusive call do not appear. Active and inactive are the calls of the source. Unless noted, calls follow the shape of the dose curve; as a rule, active = well fitted curve in the direction sought with a large enough effect in the repeat runs; inconclusive = weak or mixed curves; inactive = no such curve, though single readings can be large; an effect the other way counts as inactive or inconclusive.
How the values were obtained:
[1] = biological target: Androgen receptor (Homo sapiens) (UniProt P10275); experiment: qHTS assay to identify small molecule agonists of the androgen receptor (AR) signaling pathway in the presence of an antagonist (AID 1259381; calls by dose curve; also: nearly all actives have a fitted effect of over 15% in size)
Summary of the method: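 Here, 15-concentration compound series were pin-transferred onto MDA-kb2 MMTV-luciferase cells already dosed with nilutamide (3.0uM final). After 16hr at 37C, ONE-Glo was added and luminescence read 30min later at room temperature.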

[2] = qHTS assay to identify small molecule antagonists of the estrogen receptor beta (ER-beta) signaling pathway - cell viability counter screen (AID 1259382);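 also: HEK293T cells carrying ER-beta-UAS-bla reporter stimulated with estradiol; series mostly up to about 92 µM; nearly all actives have a fitted effect of over 55% in size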
Summary of the method: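 Tox21 10K library tested in qHTS format on ER-beta-bla HEK293T cells stimulated with 1nM E2; 16 hr treatment at 37C. Same-well CellTiter-Glo luminescence served as the cell viability measure.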

[3] = qHTS assay to identify small molecule agonists of the estrogen receptor alpha (ER-alpha) signaling pathway in the presence of an antagonist - cell viability counter screen (AID 1259386);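 also: series mostly up to about 92 µM; cells exposed to compounds for 22 h at 37 °C before the viability read; nearly all actives have a fitted effect of over 30% in size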
Summary of the method: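 Fluorescent CellTiter-Fluor viability signal from VM7Luc4E2 cells, with the reagent added during the final hour of a 22hr compound exposure at 37C in the presence of 10.0nM ICI-182,780.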

[4] = biological target: Progesterone receptor (Homo sapiens) (UniProt P06401); experiment: qHTS assay to identify small molecule agonists of the progesterone receptor (PR) signaling pathway (AID 1346784; calls by dose curve; also: nearly all actives have a fitted effect of over 30% in size)
Summary of the method: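 Beta-lactamase reporter read-out: after 16 hr compound treatment at 37C and a further 2 hr at room temperature with LiveBLAzer B/G FRET substrate, fluorescence was measured in PR-UAS-bla HEK 293T cells grown in 2% charcoal-stripped serum.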

[5] = biological target: Progesterone receptor (Homo sapiens) (UniProt P06401); experiment: qHTS assay to identify small molecule antagonists of the progesterone receptor (PR) signaling pathway (AID 1346795; active = well fitted inhibition curve with a large enough effect in the signal ratio in the repeat runs, not every such curve was filed as active; the % refers to the signal ratio)
Summary of the method: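 Read-out is fluorescence from the LiveBLAzer B/G FRET substrate, cleaved by a UAS-controlled beta-lactamase in PR-UAS-bla HEK293T cells after 16 hr exposure to compound plus 1 nM promegestone (final), followed by 2 hr at room temperature.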

[6] = qHTS assay to identify small molecule antagonists of the progesterone receptor (PR) signaling pathway - cell viability counter screen (AID 1346798);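 also: HEK293T PR-UAS-bla cells stimulated with the agonist R5020; series mostly up to about 92 µM; nearly all actives have a fitted effect of over 50% in size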
Summary of the method: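 HEK293T PR-UAS-bla, 2% charcoal-stripped FBS; 4 hr pre-plate; cpd + R5020, 16 h 37C; LiveBLAzer read first; then CellTiter-Glo 30 min RT, luminescence.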

[7] = qHTS assay to identify small molecule agonists of the progesterone receptor (PR) signaling pathway - cell viability counter screen (AID 1346799; calls by dose curve; also: nearly all actives have a fitted effect of over 45% in size)
Summary of the method: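 Luminescence from CellTiter-Glo, added after the beta-lactamase FRET read in the same wells, gave cytotoxicity in PR-UAS-bla HEK293T cells treated with compounds for 16 hr at 37C.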

[8] = qHTS assay to identify small molecule antagonists of the TGF-beta/Smad signaling pathway - cell viability counter screen (AID 1346824); also: nearly all actives have a fitted effect of over 50% in size
Summary of the method: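 SBE-bla HEK 293T cells, incubated overnight, then compound plus 0.25 ng/mL TGF-beta1 (stock added) for 5 hr at 37 C. Viability was read in the same wells by CellTiter-Glo luminescence after 30 min at room temperature.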

[9] = qHTS assay to identify small molecule agonists of the TGF-beta/Smad signaling pathway (AID 1346859; active = well fitted activation curve with a large enough effect in the signal ratio in the repeat runs, not every such curve was filed as active; the % refers to the signal ratio; also: series mostly up to about 77 µM)
Summary of the method: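 SBE-bla HEK 293T, 4,000 cells/well, plated o/n; cpd in DMSO, 5 hr, 37 C/5% CO2; B/G FRET substrate 2 hr RT; ex 405, em 460/530 nm.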

[10] = biological target: Thyrotropin-releasing hormone receptor (Homo sapiens) (UniProt P34981); experiment: qHTS assay to identify small molecule antagonists of the thyrotropin-releasing hormone receptor (TRHR) signaling pathway (AID 1346877; active = well fitted inhibition curve with a large enough effect in the repeat runs, not every such curve was filed as active; also: series mostly up to about 51 µM)
Summary of the method: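 In this cell-based calcium flux format, HEK293 cells expressing TRHR received test compound for 5 min before the agonist TRH (1 nM final). Dye loading lasted 2 h at 37 °C.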

[11] = biological target: Thyrotropin-releasing hormone receptor (Homo sapiens) (UniProt P34981); experiment: qHTS assay to identify small molecule agonists of the thyrotropin-releasing hormone receptor (TRHR) signaling pathway (AID 1346891; calls by dose curve; also: series mostly up to about 58 µM)
Summary of the method: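 Intracellular calcium rise, read as fluorescence every second for 3 min, served as the agonist signal in dye-loaded HEK293 cells expressing TRHR; each compound ran at 15 concentrations in triplicate.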

[12] = Human pregnane X receptor (PXR) small molecule agonists, qHTS cell viability counter screen (AID 1346977); also: nearly all actives have a fitted effect of over 50% in size
Summary of the method: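 PXR-Luc HepG2, 2,000 cells/well, 5% charcoal-stripped FBS; 5hr settle; cpd 24hr, 37C/5% CO2; CellTiter-Fluor at 23hr, read 1hr later (fluorescence).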

[13] = Caspase-3/7 induction in HepG2 cells by small molecules, qHTS assay (AID 1346978); also: nearly all actives have a fitted effect of over 15% in size
Summary of the method: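 Wild-type HepG2 cells, 2,000/well, settled 5 hr at 37 C and 5% CO2, then compound-treated for 17 hr; caspase-3/7 activity read by luminescent Caspase-Glo 3/7 after 30 min at room temperature.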

[14] = Caspase-3/7 induction in CHO-K1 cells by small molecules, qHTS cell viability counter screen (AID 1346979); also: nearly all actives have a fitted effect of over 35% in size
Summary of the method: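 Cells (CHO-K1, wild type) are plated at 1,500 per well and incubated 5hr. Test compounds in DMSO are then pinned in, followed by 16hr at 37C and 5% CO2. Viability is read by CellTiter-Fluor fluorescence after 1hr.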

[15] = Caspase-3/7 induction in CHO-K1 cells by small molecules, qHTS assay (AID 1346980); also: nearly all actives have a fitted effect of over 15% in size
Summary of the method: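 Wild-type CHO-K1 cells exposed to compounds for 17hr at 37 C, 5% CO2. Caspase-3/7 activity then measured by Caspase-Glo 3/7 luminescence after 30min at room temperature.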

[16] = Caspase-3/7 induction in HepG2 cells by small molecules, qHTS cell viability counter screen (AID 1346981); also: series mostly up to about 92 µM; nearly all actives have a fitted effect of over 30% in size
Summary of the method: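 Counter screen for cytotoxicity: HepG2 exposed 16 hr to compounds, then CellTiter-Fluor viability signal (fluorescence, 1 hr reagent incubation).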

[17] = biological target: Estrogen receptor (Homo sapiens) (UniProt P03372); experiment: qHTS assay to identify small molecule agonists of the estrogen receptor alpha (ER-alpha) signaling pathway in the presence of an antagonist (AID 1259383; calls by dose curve; also: top concentration of the series differs between compounds; nearly all actives have a fitted effect of over 15% in size)
Summary of the method: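 In VM7Luc4E2 cells, 4,000 per well, compounds at 15 concentrations were co-incubated 22hr at 37C with 10.0nM final ICI-182,780. Luminescence from the stably transfected 4×ERE-luciferase reporter was recorded 30min after ONE-Glo addition.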

[18] = qHTS assay to identify small molecule agonists or antagonists of the thyroid stimulating hormone receptor (TSHR) signaling pathway - wild type cell line counter screen (AID 1259384; calls by dose curve)
Summary of the method: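 Wild-type Hek293 cells, 800/well, 18 h at 37C, then compound with Ro20-1724 for 30 min RT. cAMP by HTRF (cAMP-d2/anti-cAMP cryptate), 1 h RT, fluorescence read. 15 concentrations, triplicates.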

[19] = biological target: Thyrotropin receptor (Homo sapiens) (UniProt P16473); experiment: qHTS assay to identify small molecule antagonists of the thyroid stimulating hormone receptor (TSHR) signaling pathway (AID 1259385; calls by dose curve; also: nearly all actives have a fitted effect of over 20% in size)
Summary of the method: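 TSHR-HEK293 cells (800/well) plated 18 h, then compounds with Ro20-1724 and TSH at 1.5 ng/mL final, 30 min at room temperature. cAMP quantified by HTRF (cAMP-d2/anti-cAMP-cryptate, 1 h); 15 concentrations in triplicate.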

[20] = qHTS assay to identify small molecule agonists of the TGF-beta/Smad signaling pathway - cell viability counter screen (AID 1346829); also: top concentration of the series differs between compounds; nearly all actives have a fitted effect of over 45% in size
Summary of the method: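 Same-well cytotoxicity: CellTiter-Glo added after the 2 hr room-temperature beta-lactamase substrate step, luminescence measured 30 min later; cells had 5 hr of compound at 37 C.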

Measured: Potency

Sequence of Progesterone receptor (Homo sapiens) (P06401 whole entry, looked up): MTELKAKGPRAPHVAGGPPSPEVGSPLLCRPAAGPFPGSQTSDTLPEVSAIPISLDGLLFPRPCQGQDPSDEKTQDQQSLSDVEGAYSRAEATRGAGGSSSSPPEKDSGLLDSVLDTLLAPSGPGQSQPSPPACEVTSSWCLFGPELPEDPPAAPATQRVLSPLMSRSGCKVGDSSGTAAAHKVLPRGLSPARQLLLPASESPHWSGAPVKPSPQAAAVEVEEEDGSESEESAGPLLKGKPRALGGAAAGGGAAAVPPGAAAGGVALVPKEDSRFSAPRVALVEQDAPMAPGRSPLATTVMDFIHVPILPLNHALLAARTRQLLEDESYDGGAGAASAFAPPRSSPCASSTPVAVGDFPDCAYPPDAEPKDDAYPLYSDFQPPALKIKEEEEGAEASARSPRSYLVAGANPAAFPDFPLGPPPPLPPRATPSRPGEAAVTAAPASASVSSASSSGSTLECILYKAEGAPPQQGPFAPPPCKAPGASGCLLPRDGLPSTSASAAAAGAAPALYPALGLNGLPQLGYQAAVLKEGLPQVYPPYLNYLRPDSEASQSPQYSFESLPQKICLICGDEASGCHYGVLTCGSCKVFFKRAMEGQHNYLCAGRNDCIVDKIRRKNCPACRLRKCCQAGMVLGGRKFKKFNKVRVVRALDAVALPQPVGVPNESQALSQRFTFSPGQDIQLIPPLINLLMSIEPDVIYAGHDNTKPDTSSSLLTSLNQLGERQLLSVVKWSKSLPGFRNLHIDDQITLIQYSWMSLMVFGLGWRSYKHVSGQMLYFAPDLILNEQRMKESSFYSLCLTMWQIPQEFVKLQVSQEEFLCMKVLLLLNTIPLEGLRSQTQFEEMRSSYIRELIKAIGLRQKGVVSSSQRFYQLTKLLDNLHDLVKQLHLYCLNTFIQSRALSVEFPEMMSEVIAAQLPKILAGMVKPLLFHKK
Sequence of Thyrotropin receptor (Homo sapiens) (P16473 whole entry, looked up): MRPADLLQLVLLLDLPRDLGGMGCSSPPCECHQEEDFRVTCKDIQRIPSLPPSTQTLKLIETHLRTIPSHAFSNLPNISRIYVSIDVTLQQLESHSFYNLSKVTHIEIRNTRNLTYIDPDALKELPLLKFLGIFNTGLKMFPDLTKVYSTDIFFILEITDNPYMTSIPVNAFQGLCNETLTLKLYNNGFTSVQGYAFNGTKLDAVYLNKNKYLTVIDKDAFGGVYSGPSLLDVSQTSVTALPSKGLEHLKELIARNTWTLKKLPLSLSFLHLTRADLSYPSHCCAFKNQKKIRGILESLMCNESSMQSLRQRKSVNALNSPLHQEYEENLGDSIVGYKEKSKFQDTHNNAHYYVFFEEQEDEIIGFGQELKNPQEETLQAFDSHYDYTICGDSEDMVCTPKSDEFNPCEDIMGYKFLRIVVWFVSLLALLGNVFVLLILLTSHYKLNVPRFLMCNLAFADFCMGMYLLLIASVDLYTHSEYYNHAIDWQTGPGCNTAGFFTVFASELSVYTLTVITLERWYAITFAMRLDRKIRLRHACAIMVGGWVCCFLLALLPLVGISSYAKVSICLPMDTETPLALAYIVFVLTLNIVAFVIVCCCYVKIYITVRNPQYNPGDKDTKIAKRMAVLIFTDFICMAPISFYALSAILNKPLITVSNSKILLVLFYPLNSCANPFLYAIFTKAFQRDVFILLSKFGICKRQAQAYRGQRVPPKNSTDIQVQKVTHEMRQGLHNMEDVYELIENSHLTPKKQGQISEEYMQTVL
Sequence of Thyrotropin-releasing hormone receptor (Homo sapiens) (P34981 whole entry, looked up): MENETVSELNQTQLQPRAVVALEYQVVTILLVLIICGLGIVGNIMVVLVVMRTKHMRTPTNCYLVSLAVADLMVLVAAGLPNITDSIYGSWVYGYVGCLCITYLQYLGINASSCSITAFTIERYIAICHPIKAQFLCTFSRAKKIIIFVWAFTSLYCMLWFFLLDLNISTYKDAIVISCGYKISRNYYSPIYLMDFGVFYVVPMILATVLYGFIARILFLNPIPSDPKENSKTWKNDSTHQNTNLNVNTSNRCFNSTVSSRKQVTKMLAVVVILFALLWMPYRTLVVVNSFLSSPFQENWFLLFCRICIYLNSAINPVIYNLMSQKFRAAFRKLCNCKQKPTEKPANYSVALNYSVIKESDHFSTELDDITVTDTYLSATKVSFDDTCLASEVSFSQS
Sequence of Androgen receptor (Homo sapiens) (P10275 whole entry, looked up): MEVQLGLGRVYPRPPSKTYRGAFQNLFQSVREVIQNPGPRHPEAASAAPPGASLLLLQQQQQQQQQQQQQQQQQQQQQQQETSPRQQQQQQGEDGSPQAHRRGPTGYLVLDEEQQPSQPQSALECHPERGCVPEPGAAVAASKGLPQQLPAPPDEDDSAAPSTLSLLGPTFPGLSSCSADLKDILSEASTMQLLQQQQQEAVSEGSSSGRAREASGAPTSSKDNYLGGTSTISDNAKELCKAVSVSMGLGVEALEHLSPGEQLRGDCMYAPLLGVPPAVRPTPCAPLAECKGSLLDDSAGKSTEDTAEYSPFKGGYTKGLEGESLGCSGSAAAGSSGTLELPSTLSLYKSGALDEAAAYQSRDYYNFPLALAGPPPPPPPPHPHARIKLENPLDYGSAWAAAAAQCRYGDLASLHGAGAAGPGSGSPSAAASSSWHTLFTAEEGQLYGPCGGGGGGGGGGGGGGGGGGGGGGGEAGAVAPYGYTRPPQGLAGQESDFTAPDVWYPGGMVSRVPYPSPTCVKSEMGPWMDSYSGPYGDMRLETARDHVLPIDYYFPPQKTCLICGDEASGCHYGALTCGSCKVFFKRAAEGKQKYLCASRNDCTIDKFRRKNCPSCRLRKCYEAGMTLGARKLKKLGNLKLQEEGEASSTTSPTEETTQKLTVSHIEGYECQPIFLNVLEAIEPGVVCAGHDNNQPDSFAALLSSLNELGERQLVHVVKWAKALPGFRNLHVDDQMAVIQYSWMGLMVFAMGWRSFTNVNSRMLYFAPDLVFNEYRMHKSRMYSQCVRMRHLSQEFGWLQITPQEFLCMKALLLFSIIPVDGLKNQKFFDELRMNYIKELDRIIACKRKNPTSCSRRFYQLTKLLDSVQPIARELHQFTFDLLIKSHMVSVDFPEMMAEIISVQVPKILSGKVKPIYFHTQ
Sequence of Estrogen receptor (Homo sapiens) (P03372 whole entry, looked up): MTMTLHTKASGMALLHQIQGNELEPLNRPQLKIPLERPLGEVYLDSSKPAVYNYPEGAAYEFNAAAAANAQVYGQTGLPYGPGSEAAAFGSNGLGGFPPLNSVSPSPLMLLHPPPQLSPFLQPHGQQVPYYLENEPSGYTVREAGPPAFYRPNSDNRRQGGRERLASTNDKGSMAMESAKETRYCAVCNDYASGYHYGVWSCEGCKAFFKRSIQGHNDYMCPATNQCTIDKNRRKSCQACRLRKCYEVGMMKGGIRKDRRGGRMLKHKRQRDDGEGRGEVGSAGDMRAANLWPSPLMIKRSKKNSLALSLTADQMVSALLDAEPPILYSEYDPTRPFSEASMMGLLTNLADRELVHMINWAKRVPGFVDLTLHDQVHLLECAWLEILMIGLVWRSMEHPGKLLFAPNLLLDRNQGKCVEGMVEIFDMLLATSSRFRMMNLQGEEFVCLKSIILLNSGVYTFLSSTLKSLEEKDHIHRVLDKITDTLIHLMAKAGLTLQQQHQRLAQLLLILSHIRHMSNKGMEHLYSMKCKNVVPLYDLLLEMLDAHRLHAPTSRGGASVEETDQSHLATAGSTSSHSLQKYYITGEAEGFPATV

CCCCC1CCC(O)CC1 (configuration not stated)
inactive: [1] | [2] | [3] | [4] | [5] | [6] | [7] | [8] | [9] | [10] | [11] | [12] | [13] | [14] | [15] | [16]

COC(=O)c1cc(Cl)cc(Cl)c1
inactive: [1] | [2] | [17] | [18] | [19] | [3] | [4] | [5] | [7] | [8] | [20] | [9] | [10] | [11] | [12] | [13] | [14] | [15] | [16]

CCCCCc1cccc(=O)o1
inactive: [2] | [17] | [18] | [19] | [3] | [4] | [5] | [6] | [7] | [8] | [9] | [13] | [14] | [15] | [16]

CC(Oc1cc(Cl)ccc1Cl)C(=O)O (configuration not stated)
inactive: [1] | [2] | [3] | [4] | [5] | [7] | [8] | [20] | [9] | [10] | [11] | [13] | [14] | [15]

CCC(C)OC(C)CC (configuration not stated)
inactive: [1] | [2] | [17] | [19] | [3] | [4] | [6] | [8] | [20] | [9] | [12] | [13] | [14] | [15] | [16]

CC(C)(CO)C(O)C(=O)NCCCO (configuration not stated)
inactive: [2] | [17] | [18] | [19] | [3] | [4] | [5] | [6] | [7] | [8] | [20] | [9] | [13] | [14] | [15] | [16]

CCOC(=O)CC1(C)OCC(C)O1 (configuration not stated)
inactive: [2] | [17] | [18] | [19] | [3] | [4] | [5] | [6] | [7] | [8] | [9] | [10] | [11] | [12] | [13] | [14] | [15] | [16]

CC(=O)CC(=O)OC(C)(C)C
inactive: [2] | [17] | [18] | [19] | [3] | [4] | [5] | [6] | [7] | [20] | [9] | [10] | [11] | [12] | [13] | [14] | [15] | [16]

CCCC(=O)Nc1ccc(OCC(O)CNC(C)C)c(C(C)=O)c1 (configuration not stated)
inactive: [2] | [17] | [18] | [19] | [3] | [4] | [5] | [6] | [7] | [8] | [9] | [12] | [13] | [14] | [15] | [16]

CCC(C)C(C)=O (configuration not stated)
inactive: [2] | [17] | [18] | [19] | [3] | [4] | [5] | [6] | [7] | [20] | [9] | [10] | [11] | [12] | [13] | [15] | [16]

CC(C)c1ccc(C=O)cc1
inactive: [2] | [17] | [18] | [19] | [3] | [4] | [5] | [6] | [7] | [8] | [20] | [9] | [10] | [11] | [12] | [13] | [15] | [16]

COP(=O)(O)OP(=O)(O)OC
inactive: [2] | [17] | [18] | [19] | [3] | [4] | [5] | [6] | [7] | [8] | [20] | [9] | [10] | [11] | [12] | [13] | [14] | [15] | [16]

Cc1c(NC(=O)c2cccnc2)c(=O)n(-c2ccccc2)n1C
inactive: [2] | [17] | [18] | [19] | [3] | [4] | [5] | [6] | [7] | [8] | [20] | [9] | [10] | [11] | [12] | [13] | [14] | [15] | [16]

CCO
inactive: [2] | [17] | [18] | [19] | [3] | [4] | [5] | [6] | [7] | [20] | [9] | [10] | [11] | [13] | [15] | [16]

O=C(CN1CCNCC1)NC1CCCCC1
inactive: [2] | [17] | [18] | [19] | [3] | [4] | [5] | [6] | [7] | [8] | [20] | [9] | [10] | [11] | [13] | [14] | [15] | [16]

CCOCCOCC
inactive: [2] | [17] | [18] | [19] | [3] | [4] | [5] | [6] | [7] | [20] | [9] | [12] | [13] | [14] | [15] | [16]

CC1(C)[C@H]2CC[C@](C)(C2)[C@H]1O
inactive: [2] | [17] | [18] | [19] | [3] | [4] | [5] | [6] | [7] | [8] | [9] | [10] | [11] | [13] | [14] | [15] | [16]
